The values below come from ChEMBL document CHEMBL3988442, “University of Dundee, Small-Polar-MMV Screening Library” (2021).

Assay [1] has as its target T1, Aspartate--tRNA(Asp/Asn) ligase (Mycobacterium tuberculosis (strain ATCC 25618 / H37Rv)) (UniProt P9WFW3). Also: in the data most compounds retested in dose-response had high values.
T1 sequence (whole entry): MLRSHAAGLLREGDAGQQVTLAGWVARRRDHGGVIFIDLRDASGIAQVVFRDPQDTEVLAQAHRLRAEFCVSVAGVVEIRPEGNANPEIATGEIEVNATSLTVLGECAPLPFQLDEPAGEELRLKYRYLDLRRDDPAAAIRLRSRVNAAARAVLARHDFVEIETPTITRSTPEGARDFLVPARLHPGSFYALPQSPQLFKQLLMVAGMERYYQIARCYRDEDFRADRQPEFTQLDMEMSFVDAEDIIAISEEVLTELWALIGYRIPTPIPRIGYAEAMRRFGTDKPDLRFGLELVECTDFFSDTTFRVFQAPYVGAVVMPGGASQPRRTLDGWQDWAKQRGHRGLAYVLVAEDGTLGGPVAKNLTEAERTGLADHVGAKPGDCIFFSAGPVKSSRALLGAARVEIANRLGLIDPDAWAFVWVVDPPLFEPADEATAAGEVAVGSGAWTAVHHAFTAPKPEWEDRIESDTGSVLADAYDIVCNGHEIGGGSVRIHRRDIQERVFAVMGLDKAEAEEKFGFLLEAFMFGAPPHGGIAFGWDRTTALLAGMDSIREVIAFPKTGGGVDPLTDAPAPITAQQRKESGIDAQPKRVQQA
The assay is described as follows: Assay for Asp RNA synthetase-1 from Mycobacterium tuberculosis. The class given is functional. Also noted: scale not given: direction of the effect not stated beside the values. The settings on record: 30 µM.

The target in assay [2] is Shiga toxin 2 (Escherichia coli O157:H7) (UniProt P09385+P09386). The assay is described as follows: E. coli 0.157:H7 Shiga Toxin SOP - stx2 screening assay. The class given is functional. Also noted: scale not given: direction of the effect not stated beside the values. The settings on record: 30 µM.

As to `Cc1cc(C)n(CC2CCCCN2C(=O)c2ccc3nncn3c2)n1` (configuration not stated), the Percent Effect in assay [1] was -3.1%; in assay [2] it was 14.5%.
Taken in the same sequence, the figures for `O=C(NCC1CC1)C1=NOC2(CCN(Cc3ccc4c(c3)OCO4)C2)C1` (configuration not stated) were 2.18% and -49.8%.
On the same counts, the results for `CC1CCN(S(=O)(=O)NCC2CCOc3ccccc3C2)CC1` (configuration not stated) are 0.0297% and 5.97%.
As for `COc1c(CNC2CCCc3ccccc32)c(C)nn1C` (configuration not stated), the Percent Effect in assay [1] was -1%; in assay [2] it was 13.6%.
On the same counts, the results for `CC(NC(=O)N1CCN(c2ccccc2)CC1)c1nncn1C` (configuration not stated) are 1.07% and -28.9%.
On the same counts, the results for `CC(C)c1nnc2n1CCN(CC(=O)Nc1nncs1)C2` are -2.1% and 10%.
For `Cc1nc(C)n(C2CCCN(C(=O)c3ccc(F)cc3F)C2)n1` (configuration not stated), the values for the Percent Effect in assay [1] and in assay [2] were -6.88% and 1.49%, respectively.
Taken in the same sequence, the figures for `COc1ccc(-c2noc(CNC(C)Cn3cccn3)n2)c(OC)c1` (configuration not stated) were -1.71% and -8.56%.
On the same counts, the results for `Cc1ccc(CN2Cc3c(C(=O)N(C)C)nn(C)c3C2)s1` are 1.3% and -23.6%.
Consider `COc1cc(C(=O)N(Cc2ccc(F)cc2)C2CC2)cc2c1OCCO2`, for which the values for the Percent Effect in assay [1] and in assay [2] were 9.07% and -12.1%, respectively.
Taken in the same sequence, the figures for `Cc1cc(C)n(C2CCCN(C(=O)CCCNc3ncccn3)C2)n1` (configuration not stated) were -5.54% and -43.3%.
For the molecule `Cc1nc(N2CCCCC2)ncc1C(=O)N1CC(C)(C)[C@@](C)(O)C1`, the Percent Effect in assay [1] was 4.7%; in assay [2] it was 3.19%.
Turning to `CC(C)c1nccn1C1CCCN(C(=O)c2cnc[nH]2)C1` (configuration not stated), the Percent Effect in assay [1] was -0.983%; in assay [2], -3.33%.
On the same counts, the results for `O=C(NCc1csc(Br)c1)c1ccncc1` are -0.335% and -44.3%.
On the same counts, the results for `CCS(=O)(=O)N1Cc2nccn2CC(Cn2nc(C)nc2C)C1` (configuration not stated) are 0.776% and 6.38%.
On the same counts, the results for `CN1[C@H](Cn2cccn2)C[C@@H]2CN(C(=O)Cc3cccs3)CC[C@@H]21` are 3.12% and -12.8%.
Consider `O=C(NC1CCS(=O)(=O)C1)c1sccc1-c1ccc(F)cc1` (configuration not stated), for which the results for the Percent Effect in assay [1] and in assay [2] were -5.43% and 3.12%, respectively.
On the same counts, the results for `Cc1cc(-c2cnn(CCNC(=O)C3CCCO3)c2C2CC2)on1` (configuration not stated) are -4.09% and 7.9%.
Taken in the same sequence, the figures for `CN(C)CCOCC1CN(CC2CCOCC2)Cc2nnn(C)c21` (configuration not stated) were -1.11% and -12.4%.
Taken in the same sequence, the figures for `CCOC(=O)NC(CNC(=O)CCc1ccccn1)CC(C)C` (configuration not stated) were 1.17% and 0.307%.
Turning to `Cc1nc(C)n(C2CCCN(C(=O)Cc3n[nH]c4ccccc34)C2)n1` (configuration not stated), the Percent Effect is 2.55% in assay [1] and -3.54% in assay [2].
Turning to `O=C(Cc1ccc2c(c1)CCO2)N1CCCCC1Cn1cccn1` (configuration not stated), the results for the Percent Effect in assay [1] and in assay [2] were -2.75% and -6.84%, respectively.
Taken in the same sequence, the figures for `Cc1cnn(CCNCC(O)COc2ccc(C#N)cc2)c1` (configuration not stated) were 1.2% and -30.5%.
Taken in the same sequence, the figures for `CCn1nc(C)c2ncnc(NCCCN3CCOCC3)c21` were -3.37% and -33.6%.
On the same counts, the results for `Cc1occc1C(=O)N1CCC2(CCC2NC(=O)c2ccn(C)c2)CC1` (configuration not stated) are -3.29% and 13.8%.
Consider `Cc1cnc(N2CCC3(CCCN(c4ccc(C)nn4)C3)C2)nc1` (configuration not stated), for which the values for the Percent Effect in assay [1] and in assay [2] were -0.547% and -25.4%, respectively.
On the same counts, the results for `CCN(CC)c1ccc(C(=O)N(C)Cc2c(C)noc2C)cn1` are 3.51% and 32.5%.
On the same counts, the results for `COc1cccc(C(=O)N2CCc3ncnc(C)c3CC2)c1` are -1.32% and -12%.
Regarding `CCSCCNC(=O)C(c1cccc(C)c1)N(C)C` (configuration not stated), the results for the Percent Effect in assay [1] and in assay [2] were 0.569% and -22.9%, respectively.
For the molecule `OC(CN1CCC(c2ccn[nH]2)CC1)c1cccc(F)c1` (configuration not stated), the Percent Effect in assay [1] was -4.71%; in assay [2], -2.5%.
Regarding `Cc1nc(C)n(CC2CCCN2CC(=O)NCCc2ccccc2)n1` (configuration not stated), the Percent Effect is -7.16% in assay [1] and -6.86% in assay [2].
On the same counts, the results for `CC(C)C(C(=O)N1CCC(Nc2cccnn2)CC1)n1cncn1` (configuration not stated) are 0.434% and 12.4%.
On the same counts, the results for `CC(=O)c1cc(CC(=O)NCc2ccc(CN(C)C)cc2)cs1` are 1.66% and -38.2%.
Taken in the same sequence, the figures for `Cc1nccn1C1CCCN(C(=O)c2ccc(N(C)C)nc2)C1` (configuration not stated) were -1.91% and 26%.
For the molecule `CCS(=O)(=O)N1Cc2nccn2CC(COc2cccnc2)C1` (configuration not stated), the Percent Effect in assay [1] is -1.75%; in assay [2], -12.5%.
Regarding `O=C(c1cscn1)N1C[C@@H]2[C@@H](C1)OCC(=O)N2CC1CCCC1`, the Percent Effect was 4.1% in assay [1] and -48.6% in assay [2].
On the same counts, the results for `CCN1CCN(C2CCN(Cc3noc(C)n3)CC2)C1=O` are -5.45% and -25.5%.
As to `Cn1cc(-c2nc(CNCCn3cccn3)cs2)cn1`, the Percent Effect is -0.0111% in assay [1] and -121% in assay [2].
Taken in the same sequence, the figures for `Cn1nc(C(=O)NCc2ccccn2)c2c1CCS(=O)(=O)C2` were -0.726% and -22.4%.
For the molecule `CCc1ncc2c(n1)CN(CC(=O)Nc1nnc(C)s1)CC2`, the Percent Effect in assay [1] was 4.25%; in assay [2] it was -18.6%.
Taken in the same sequence, the figures for `CCc1nc(CN2CCN(C(=O)CCc3ccccc3)CC2)cs1` were -4.18% and -33.2%.
Taken in the same sequence, the figures for `Cc1cc(CNC(=O)NC(C)c2ccc(N3CCOCC3)cc2)no1` (configuration not stated) were 5.56% and -23.6%.
On the same counts, the results for `c1ccc(C2CCCN2Cc2nnnn2C2CC2)cc1` (configuration not stated) are -2.81% and -5.38%.
On to `CN(CCc1ccccc1)C1CCCN(Cc2nccn2C)C1` (configuration not stated), for which the Percent Effect is 0.357% in assay [1] and -0.197% in assay [2].
On the same counts, the results for `CCN(c1ccc(C(=O)N2CCCC2)cc1)S(=O)(=O)CC` are 5.6% and -13.5%.
On the same counts, the results for `CCN(CC)S(=O)(=O)N1CCCC(c2cccc(C(=O)O)c2)C1` (configuration not stated) are -1.97% and 9.71%.
On to `CNC(=O)c1cc2c(nc1N(C)C)CCN(S(=O)(=O)CC(C)C)CC2`, for which the Percent Effect in assay [1] is -0.801%; in assay [2] it was -2.65%.
Taken in the same sequence, the figures for `Cc1nnc2n1CCN(C(=O)c1cn(-c3ccccc3Cl)nn1)C2` were -0.98% and -42.4%.
Taken in the same sequence, the figures for `Cc1nc(C2CCCN2C(=O)c2ccccc2)ncc1C(N)=O` (configuration not stated) were -3.02% and -6.25%.
Taken in the same sequence, the figures for `Cc1noc([C@H]2C[C@@H]3CCN(CC4CC4)C[C@H]3O2)n1` were 6.95% and -8.04%.
With `COc1cccc(CCC(=O)N2CCCC(n3cc(C)cn3)C2)c1` (configuration not stated), the results for the Percent Effect in assay [1] and in assay [2] were -3.33% and 10.7%, respectively.
